Our source for the outcome values is PubChem BioAssay (Tox21).

Inconclusive results are not listed. Calls of active or inactive are those of the source. Calls follow the shape of the dose curve; as a rule, active = well fitted activation curve with a large enough effect in the signal ratio in the repeat runs (not every such curve was filed as active); inconclusive = weak or mixed curves; inactive = flat fitted curve, though single readings scatter; the % refers to the signal ratio.

The assay can be described thus: qHTS assay to identify small molecule agonists of the TGF-beta/Smad signaling pathway (AID 1346859). To be noted: SBE-bla HEK293T, TGF-beta/Smad beta-lactamase reporter, 5 h; series mostly up to 76.8 µM. From the text:
U.S. Tox21 Program National Center for Advancing Translational Sciences [NCATS] NIH Chemical Genomics Center [NCGC] U.S. Environmental Protection Agency [EPA] National Institutes of Environmental Health Sciences [NIEHS] National Toxicology Program [NTP] U.S. Food and Drug Administration [FDA] Tox21 Assay Overview: Transforming growth factor beta (TGF-beta) superfamily consists of a large number of structurally related dimeric proteins that act as hormones or local mediators in regulating a wide range of biological functions. This superfamily includes TGF-betas themselves, the bone morphogenetic proteins (BMPs) and the activins. These ligands induce oligomerization of serine/threonine receptor kinases and phosphorylate the cytoplasmic signaling molecules of Smad protein family. CellSensor SBE-bla HEK 293T cell line (Life Technologies, Carlsbad, CA), responsive to TGF-beta was used to screen Tox21 10K compound library for identification of agonists/antagonists of the Smad signaling pathway. This cell line contains a beta-lactamase reporter gene under control of the Smad binding element (SBE) stably integrated into HEK 293T cells.
Tox21 Assay Protocol Summary: SBE-bla HEK 293T cells were dispensed at 4,000/well in 6 uL of assay medium into black wall/clear-bottom 1536-well plates using a Multidrop Combi (ThermoFisher Scientific, Waltham, MA) dispenser. After the assay plates were incubated at 37 C and 5% CO2 for an overnight, 23 nL of compounds dissolved in DMSO, positive controls or DMSO only was transferred to the assay plate by a Pintool station (Kalypsys, San Diego, CA). The assay plates were incubated at 37 C and 5% CO2 for 5 hr. One uL of LiveBLAzer B/G FRET substrate (Life Technologies) was added using a Flying Reagent Dispenser (Aurora Discovery, San Diego, CA) and the plates were incubated at room temperature for 2 hr. Fluorescence intensity (405 nm excitation, 460 nm and 530 nm emissions) was measured using an Envision plate reader (PerkinElmer, Shelton, CT).
(qHTS replaces the single test concentration by a dilution series.)
Consider `O=C(O)C(Br)Br`, for which the molecule was classed as inactive.

As for `CCCCC(CC)C(=O)Cl` (stereo not given), the outcome was inactive.

Turning to `CCCOC(=O)c1ccccc1C(=O)OCCC`, the result was inactive.

Take `Nc1cc(Cl)cc(Cl)c1`: the molecule was called inactive.

Consider `CC[N+](=O)[O-]`, for which the molecule was called inactive.

As to `Cc1ccc(N=C=O)cc1N=C=O`, the molecule was classed as inactive.

Consider `c1ccc2c(c1)CCCC2`, for which the molecule was classed as inactive.

On to `Nc1ccc(N)cc1`, for which the molecule was called inactive.

Take `COP(=S)(OC)SCN1C(=O)c2ccccc2C1=O`: the call was inactive.

`CC(=O)/C=C/c1ccccc1`: the result was inactive.

As for `O=C(O)C1C(C(=O)O)C2(Cl)C(Cl)=C(Cl)C1(Cl)C2(Cl)Cl` (stereo not given), the result was inactive.

Turning to `Sc1ccccc1`, the call was inactive.

Take `O=C/C=C/c1ccccc1`: the result was inactive.

For the molecule `CNc1cnn(-c2cccc(C(F)(F)F)c2)c(=O)c1Cl`, the call was inactive.

Regarding `CNC(=O)O/N=C(\SC)C(=O)N(C)C`, the result was inactive.

As for `O=S(=O)(O)OOS(=O)(=O)O`, the molecule was called inactive.

On to `CSc1nnc(C(C)(C)C)c(=O)n1N`, for which the outcome was inactive.

With `CNC(=O)Oc1cccc2ccccc12`, the outcome was inactive.

Consider `N#CN=C(N)N`, for which the molecule was classed as inactive.

`O=C(O)COc1ccccc1`: the result was inactive.

As for `CN(C)C(=O)Cl`, the result was inactive.

On to `CN(C)C(=O)C(c1ccccc1)c1ccccc1`, for which the result was inactive.

Take `CC(C)(C)C(=O)CCl`: the molecule was called inactive.

For `CCSC(=O)N1CCCCCC1`, the molecule was classed as inactive.

With `CCOC(=O)CC(SP(=O)(OC)OC)C(=O)OCC` (stereo not given), the molecule was called inactive.

On to `CC12CC1(C)C(=O)N(c1cc(Cl)cc(Cl)c1)C2=O` (stereo not given), for which the call was inactive.

For the molecule `N#Cc1cccc(C#N)c1`, the call was inactive.

Turning to `CCCCCCCCCCCCCCCCCC(=O)O`, the outcome was inactive.

On to `O=[N+]([O-])c1ccc(Cl)c(Cl)c1`, for which the molecule was called inactive.

As for `COc1nc(NC(C)C)nc(NC(C)C)n1`, the result was inactive.

Take `O=C(O)c1cc(Oc2ccc(C(F)(F)F)cc2Cl)ccc1[N+](=O)[O-]`: the molecule was called inactive.

Regarding `C=CCN=C=S`, the molecule was classed as inactive.

Turning to `Cc1cc(O)ccc1Cl`, the molecule was classed as inactive.

As for `OCC(O)CCl` (stereo not given), the call was inactive.

With `Cc1cccc(C)c1NC(=O)CN1CCCC1=O`, the result was inactive.

With `Nc1cccc(Cl)c1`, the call was inactive.

Turning to `Cc1ccc(N)cc1`, the molecule was classed as inactive.

As to `CN(C)C(=O)Nc1cccc(C(F)(F)F)c1`, the call was inactive.

With `C=CC(=O)OCC(CC)CCCC` (stereo not given), the call was inactive.

Regarding `ClC(Cl)c1ccccc1`, the molecule was called inactive.
